Experimental findings from the supplement of paper PMC6555819 are described below.

Test in all cases: PBM binding z-score (relative to random genomic background probes); higher = stronger binding; sequences stand for … in GC…GCGATTGACAGCGTAGAATGAAGG
In assay [1] the test system is FXR:RXRa (NR concentration 270 nM, RXRa partner concentration 90 nM). The gist of the method: (§1)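 Each nuclear receptor dimer, without ligand, was incubated for 1 h on custom Agilent 4×180K protein-binding microarrays. Binding was detected with antibodies against each partner (one per run), and scanned fluorescence was regression-normalized. The binding z-scores are referenced to random human genomic background probes.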

In assay [2] the test system is LXRa:RXRa (NR concentration 270 nM, RXRa partner concentration 90 nM). The gist of the method:
as §1

Assay [3] has as its system LXRa homodimer (NR concentration 270 nM). Put shortly: as §1
Assay [4] relates to LXRb:RXRa (NR concentration 270 nM, RXRa partner concentration 90 nM). The gist of the method: as §1
Assay [5] has as its system LXRb homodimer (NR concentration 270 nM). Put shortly:
as §1

Assay [6] concerns PPARa:RXRa (NR concentration 270 nM, RXRa partner concentration 90 nM). Put shortly: as §1
Assay [7] deals with PPARg:RXRa (NR concentration 180 nM, RXRa partner concentration 90 nM). The gist of the method: as §1
In assay [8] the test system is PPARg:RXRa 270nM:90nM, anti-RXR (NR concentration 270 nM, RXRa partner concentration 90 nM). Put shortly:
as §1

Assay [9] has as its system PPARg:RXRa 30nM:10nM, anti-RXR (NR concentration 30 nM, RXRa partner concentration 10 nM). The gist of the method: as §1
Assay [10] deals with PPARg:RXRa 90nM:30nM, anti-RXR (NR concentration 90 nM, RXRa partner concentration 30 nM). The gist of the method: as §1
Assay [11] relates to PPARg:RXRa DBDmut IVT, anti-RXR (DBD mutation: RXRa K156A/R161A, NR concentration 270 nM, RXRa partner concentration 90 nM). Put shortly:
as §1

For assay [12], the system named is PPARg:RXRa IVT, anti-PPARg (NR concentration 270 nM, RXRa partner concentration 90 nM). Put shortly: as §1
The subject of assay [13] is PPARg DBDmut:RXRa IVT, anti-PPARg (DBD mutation: PPARg1 K132A/R137A, NR concentration 270 nM, RXRa partner concentration 90 nM). The gist of the method:
as §1

In assay [14] the test system is PPARg DBDmut IVT, anti-PPARg (DBD mutation: PPARg1 K132A/R137A, NR concentration 270 nM). The gist of the method: as §1
Assay [15] deals with PPARg homodimer (NR concentration 180 nM). The gist of the method: as §1
The test system of assay [16] is PXR:RXRa (NR concentration 270 nM, RXRa partner concentration 90 nM). The gist of the method: as §1
Assay [17] deals with PXR homodimer (NR concentration 270 nM). The gist of the method:
as §1

The test system of assay [18] is RARa:RXR (NR concentration 270 nM, RXRa partner concentration 90 nM). Put shortly:
as §1

Assay [19] concerns RARa homodimer (NR concentration 270 nM). Put shortly:
as §1

The test system of assay [20] is RARb:RXRa (NR concentration 270 nM, RXRa partner concentration 90 nM). Put shortly: as §1

For CCAGACAGGTGAGAAGCTAACTCAGCCTCGATTA, the PBM binding z-score is -0.201 in [1]; -0.31 in assay [2]; -0.163 in assay [3]; -0.228 in [4]; -0.869 in assay [5]; 0.155 in assay [6]. The PBM binding z-score in assay [7] was 0.347; in assay [8], 0.159; in [9], -0.632; in assay [10], -0.0205; in [11] it was 1.24; in assay [12], 0.141. For the same sequence, the PBM binding z-score is -0.708 in assay [13]; -1.08 in [14]; 0.381 in assay [15]; -0.471 in assay [16]; -0.163 in assay [17]; -0.265 in assay [18]. The PBM binding z-score in assay [19] turned out to be 0.766; in [20], 0.227.
As to AGAATAAGGTTATACGTAGATCAGGGAAGAAAGT, the PBM binding z-score in assay [1] was found to be 1.99; in assay [2], 1.9; in assay [3], 0.223; in assay [4], 1.56; in assay [5] it was 0.0959; in assay [6], 2.65. The PBM binding z-score in [7] turned out to be 1.67; in assay [8] it was 1.3; in [9], 0.895; in assay [10] it was 1.04; in [11] it was 2.81; in assay [12], 1.19. The PBM binding z-score was found to be 1.32 in [13]; 1.1 in assay [14]; 0.729 in [15]; 1.03 in assay [16]; 0.578 in assay [17]; 1.66 in assay [18]. Besides, the results for the PBM binding z-score in [19] and in assay [20] were 0.976 and 1.64, respectively.
TGAATGAGGTTATAAGATCAAGGAACGTTGCAAA: the PBM binding z-score in [1] is 1.48; in assay [2] it was 1.44; in assay [3], -0.207; in assay [4], 0.961; in assay [5], 0.00759; in assay [6] it was 3.01. The PBM binding z-score in [7] stood at 1.79; in [8], 2.39; in assay [9], 1.08; in assay [10], 1.89; in assay [11] it was 1.04; in [12], 1.84. Also, the PBM binding z-score was 0.592 in assay [13]; 0.326 in assay [14]; 0.811 in assay [15]; 0.776 in assay [16]; -0.0343 in assay [17]; 1.37 in [18]. In addition, the PBM binding z-score in [19] turned out to be 0.338; in [20] it was 1.18.
On to TCTAGATGGTCACGGAGGTCACACACGACGGGTA, for which the PBM binding z-score in assay [1] worked out at 3.7; in assay [2], 3.91; in assay [3], 2.8; in assay [4], 3.49; in assay [5] it was 0.481; in assay [6], 4.04. For the same sequence, the PBM binding z-score in assay [7] was determined as 3.59; in assay [8] it was 4.36; in assay [9], 3.7; in [10], 4.04; in assay [11], 2.1; in assay [12] it was 3.58. The PBM binding z-score came to 1.44 in assay [13]; 1.08 in assay [14]; 4.17 in assay [15]; 4.87 in assay [16]; 2.07 in assay [17]; 5.06 in [18]. For the same sequence, the PBM binding z-score in assay [19] was found to be 1.56; in assay [20] it was 3.9.
Turning to GCTCGGAGGACAAGGGCAGAGCTTTGTCCGTAGA, the PBM binding z-score in assay [1] was -0.487; in assay [2], -0.674; in assay [3], -0.975; in assay [4], -1.04; in assay [5], -1.47; in assay [6] it was -0.451. In addition, the PBM binding z-score in assay [7] is -0.879; in assay [8] it was -0.532; in assay [9], -1.18; in assay [10] it was -0.777; in assay [11], -0.664; in [12], -0.527. The PBM binding z-score in [13] is -1.1; in assay [14] it was -1.88; in [15], -0.96; in assay [16], -0.518; in assay [17] it was -0.927; in assay [18], -0.516. The PBM binding z-score in assay [19] is -1.17; in assay [20], 1.4.
